# G9a inh – inhibitors of human histone lysine methyltransferase G9a | G9a H3K9 monomethylation, AlphaScreen, 2 h | Potency, µM (top dose mostly 102 µM), for inactives: at the top dose activity, negative = inhibition, hits mostly inhibitors | actives 8.8% (n = 350,000); further: on the % scale 0 is the no-effect control and ±100 the full control effect; nearly all actives have a fitted effect of over 75% in size
#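 AlphaScreen detection with an anti-monomethyl H3K9 antibody quantified product after a 2 h room-temperature reaction containing 500 nM biotinylated H3K9 peptide, 20 µM SAM and 20 nM enzyme, which had been preincubated 15 min with compound.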
# HP1b binding inh – inhibitors of HP1-beta chromodomain binding to methylated histone tails. Potency, µM (series often up to 114 µM), for inactives: top-dose activity change, negative = inhibition, actives largely listed as inhibitors. P83916. actives 0.56% (n = 390,000). AlphaScreen HP1-beta / biotin-H3K9me3 peptide binding; further: nearly all actives have a fitted effect of over 70% in size
#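 HP1-beta protein (50 nM final) preincubated 30 min at room temperature with biotinylated H3(1-18)K9me3 peptide (50 nM) in PBS pH 7.4, 0.01% Tween-20, then compound added for 30 min. AlphaScreen streptavidin donor/nickel chelate acceptor beads (10 ug/mL final), 30 min dark, luminescence read.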
# VDR inhibitor – vitamin D3 receptor (human) inhibition; Potency, µM, without a hit: max response, negative = inhibition, actives largely listed as inhibitors; actives 0.93% (n = 400,000); VDR-SRC2-3 peptide fluorescence polarization, 2 h; AID 504847; further: on the % scale 0 is the no-effect control and ±100 the full control effect
# Target sequence (P11473 whole entry, looked up): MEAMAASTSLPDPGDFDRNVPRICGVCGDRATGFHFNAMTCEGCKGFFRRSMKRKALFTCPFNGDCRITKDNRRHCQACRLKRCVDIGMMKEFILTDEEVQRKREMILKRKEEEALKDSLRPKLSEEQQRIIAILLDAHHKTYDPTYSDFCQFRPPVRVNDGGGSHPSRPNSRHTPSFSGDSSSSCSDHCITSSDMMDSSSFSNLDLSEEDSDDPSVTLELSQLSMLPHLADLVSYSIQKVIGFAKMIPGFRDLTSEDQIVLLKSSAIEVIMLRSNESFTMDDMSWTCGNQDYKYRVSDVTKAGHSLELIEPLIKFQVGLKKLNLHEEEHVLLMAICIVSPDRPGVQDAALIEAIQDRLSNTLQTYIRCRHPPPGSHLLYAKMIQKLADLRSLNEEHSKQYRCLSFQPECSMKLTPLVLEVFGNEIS
#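 The screen uses fluorescence polarization to detect compounds that interfere with recruitment of the SRC2-3 coactivator peptide to VDR; plates are read after 2 h at room temperature.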
# JMJD2A Tudor inh – blocks the human JMJD2A Tudor domain; AlphaScreen JMJD2A-Tudor / H3K4me3 peptide binding; O75164; actives 4.4% (n = 390,000); AID 504339; Potency, µM (series often up to 114 µM), for the others: at the top dose activity change, negative = inhibition, actives largely listed as inhibitors; further: on the % scale 0 is the no-effect control and ±100 the full control effect; nearly all actives have a fitted effect of over 50% in size
# BAZ2B inh – blocks human BAZ2B | AlphaScreen BAZ2B-H3K14Ac peptide displacement | Potency, µM (doses to about 114 µM), for inactives: top-dose activity change, negative = inhibition, usual class: inhibitors | actives 4.4% (n = 360,000) | AID 504333; further: on the % scale 0 is the no-effect control and ±100 the full control effect; nearly all actives have a fitted effect of over 60% in size
#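 AlphaScreen luminescence quantifies BAZ2B engagement of H3K14Ac peptide; the protein and biotinylated peptide are both at 50 nM final, buffer PBS pH 7.4 with 0.01% Tween-20, all steps at room temperature.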
# PLK1 PBD inh – PLK1 (human) polo-box domain binding inhibition; Potency, µM, for inactives: max response, negative = inhibition, most hits filed as inhibitors; P53350; AID 720504; Plk1 PBD binding of FITC phosphopeptide, fluorescence polarization; actives 2.8% (n = 360,000); further: series mostly up to about 57 µM; on the % scale 0 is the no-effect control and ±100 the full control effect; nearly all actives have a fitted effect of over 65% in size
# Starred values were filed as active, the others as inactive; u = inconclusive; x = not tested or not shown; ! = a repeat was not active; [ ] = remark or other dose. Sampled rows, rich in hits. Any-hit rate of the full collection: about 11%. The call rests on the fitted dose curve; in most records, active means well fitted curve in the direction sought with a large enough effect; inconclusive means small, poorly fitted or top-dose-only effect, or another doubt; inactive means no such curve, though single readings can be large; an effect the other way counts as inactive or inconclusive. Potency means the concentration at half of the fitted maximal effect.
SMILES,G9a inh,HP1b binding inh,VDR inhibitor,JMJD2A Tudor inh,BAZ2B inh,PLK1 PBD inh
O=C(CCc1ccccc1)NNC(=O)c1ccccc1Br,28.2µM*,19.8%,-9.1%,-24.3%,-4.1%,-6.9%
Cn1cccc1CC(=O)NNC(=S)NC(=O)c1ccccc1Br,17.8µM*,-4.9%,2.4%,-22.2%,0.5%,-16.4%
COc1ccc(N2CCN(C(=O)COC(=O)CCOc3ccc(C(C)(C)C)cc3)CC2)cc1,-42.3%,19.8%,-5.4%,-0.7%,-9.8%,-0.2%
Cc1cccc(C)c1NC(=O)COC(=O)Cc1ccsc1,-6.6%[59 µM],28.4%,-17.4%,-1.4%,-1.4%,-4.8%
CCN(CC)CCN1C(=O)C(O)=C(C(=O)c2ccco2)C1c1ccccn1 (stereo not drawn),11.2µM*,45.7%,1.3%,89.1µM*,u,-23.7%
CCN1CCN(c2ccc(S(=O)(=O)N3CCCCC3)cc2NC(=O)c2ccc(F)cc2)CC1,10µM*,19.4%,-15.6%,u,-6.0%,-3.6%
C=C(C(=O)O)[C@@H]1CC[C@@]2(C)CCC[C@](C)(O)[C@@H]2C1,x,x,-13.4%,x,x,x
CC(C)=N/N=c1\scc(C)n1Cc1ccco1,-49.4%,-6.4%,-20.9%,-29.8%,-38.8%,-6.1%
C[C@]12CCC(=O)C=C1[C@@H]1C[C@H]1[C@H]1[C@@H]3[C@@H]4C[C@H]4[C@@]4(CCC(=O)O4)[C@@]3(C)CC[C@@H]12,-0.8%[59 µM],x,u,x,x,x
C[n+]1cc[nH]c1SCC(=O)c1ccc(Cl)cc1,31.6µM*,13.1%,u,-16.8%,x,-27.5%
Cc1ccccc1N(C)S(=O)(=O)c1nnc(NC(=O)c2ccccc2F)s1,3.98µM*!,32.1%,11.8%,44.7µM*!,14.1µM*!,-23.6%
O=C(c1ccccc1)c1ccccc1,-17.9%[12.7 µM],49.8%,-14.9%,7.5%,19.3%,-1.4%
CSc1ccc(CN2CCC(Cc3ccccc3)CC2)cc1,7.08µM*,-10.1%,1.7%,35.5µM*,70.8µM*,-1.9%
COc1ccc(OC)c(CN2CCSCC2)c1,11.2µM*,u,-19.4%,1.78µM*,u,1.7%
O=C(NCCOc1ccc(F)cc1)C1CCC(=O)N(CC2CCCCC2)C1 (stereo not drawn),x,38.6%,-11.6%,10.9%,-10.8%,-1.6%
CCC(Sc1ncnc2sc3c(c12)CCCC3)C(=O)OCC(C)C (stereo not drawn),94.8%[59 µM],188.1%,-2.6%,142.6%,204.6%,x
C=C(C)C1CC=C(CN2CCC(C(=O)OCC)CC2)CC1 (stereo not drawn),u,u,0.6%,2.51µM*,-24.8%,-6.2%
COc1ccc(S(=O)(=O)n2[nH]c(=O)c(CCO)c2C)c([N+](=O)[O-])c1,u,9.2%,-14.1%,-28.7%,-36.2%,13.4µM*
COc1ccc(NC(=O)c2cccc(C(=O)Nc3ccc(OC)cc3)n2)cc1,70.8µM*,x,x,x,-19.1%,x
CCOC(=O)CSc1ccc(S(=O)(=O)N(C)C2CCCCC2)cc1[N+](=O)[O-],u,-20.0%,0.8%,56.2µM*,u,-8.0%
CN1CCN(NC(=O)c2cc(-c3cccc(Cl)c3)nc3ccccc23)CC1,u,6.9%,8.1%,-17.5%,-18.2%,1.1%
O=C(COc1c(Cl)cccc1Cl)NN1C(=O)CSC1=S,-9.3%,-2.2%,-10.2%,u,-15.7%,18.9µM*
Cc1cccc2nc(CSc3nncn3-c3ccccc3)cn12,39.8µM*,34.2%,1.3%,-14.6%,-9.1%,-5.5%
Oc1c(Br)cc(C2N=C(c3ccccc3Cl)NO2)cc1Br (stereo not drawn),36.3%[0.501 µM],u,4.0%,39.8µM*,-26.8%,-8.9%
Cc1cnc(C(=O)OCc2csc(CC(=O)Nc3ccccc3C)n2)cn1,x,22.3%,21.9%,-8.8%,-1.8%,0.7%
CCOC(=O)c1c(C)[nH]c(C(=O)OCC(=O)N(CC)c2c(N)n(Cc3ccccc3)c(=O)[nH]c2=O)c1C,x,25.3%,1.8%,-7.7%,x,-12.3%
